The test concerns HCI01 (cells of a triple-negative basal-like breast cancer xenograft). Description: cell viability of combination (% of vehicle); higher = less cytotoxic. Conditions: 1 µM; 72 h; partner dose: 10 nM. The procedure:
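PDX cells were treated for 72 h with each drug at 1 µM plus afatinib (10 nM; 1 µM for WHIM30). Luciferase viability is expressed as percent of vehicle.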
For the compound `CC(C)C(=O)OCC(=O)[C@@]12O[C@H](C3CCCCC3)O[C@@H]1C[C@H]1[C@@H]3CCC4=CC(=O)C=C[C@]4(C)[C@H]3[C@@H](O)C[C@@]12C` [Ciclesonide] + CN(C)C/C=C/C(=O)Nc1cc2c(Nc3ccc(F)c(Cl)c3)ncnc2cc1O[C@H]1CCOC1 [Afatinib], the “cell viability of combination” value is 67.5. The result for `COC(=O)C1=C(C)NC(C)=C(C(=O)OCCN(C)Cc2ccccc2)C1c1cccc([N+](=O)[O-])c1.Cl` (stereo not given) [Nicardipine HCl] + CN(C)C/C=C/C(=O)Nc1cc2c(Nc3ccc(F)c(Cl)c3)ncnc2cc1O[C@H]1CCOC1 [Afatinib] reads 58.7; that for `COc1cc2c(Oc3ccc(NC(=O)C4(C(=O)Nc5ccc(F)cc5)CC4)cc3F)ccnc2cc1OCCCN1CCOCC1` + CN(C)C/C=C/C(=O)Nc1cc2c(Nc3ccc(F)c(Cl)c3)ncnc2cc1O[C@H]1CCOC1 [Afatinib], 33.9. Regarding `CCN1CCN(Cc2ccc(Nc3ncc(F)c(-c4cc(F)c5nc(C)n(C(C)C)c5c4)n3)nc2)CC1.CS(=O)(=O)O` + CN(C)C/C=C/C(=O)Nc1cc2c(Nc3ccc(F)c(Cl)c3)ncnc2cc1O[C@H]1CCOC1 [Afatinib], the “cell viability of combination” value came out at 40.5. As for `CN1CCN(c2ccc(C(=O)/N=c3\[nH][nH]c4ccc(Cc5cc(F)cc(F)c5)cc34)c(NC3CCOCC3)c2)CC1` [Entrectinib] + CN(C)C/C=C/C(=O)Nc1cc2c(Nc3ccc(F)c(Cl)c3)ncnc2cc1O[C@H]1CCOC1 [Afatinib], the “cell viability of combination” value stood at 57.5.
